Tau filament bind: binds recombinant human tau filaments; 71,000 compounds, 2% hits; recombinant tau filaments, thioflavin S fluorescence, 15 h; filaments grown with octadecylsulfate alongside compound; Potency, µM (highest dose often 57.1 µM), for inactives: at the top dose activity change, negative = inhibition; active means well fitted curve in the direction sought with a large enough effect; inconclusive means small, poorly fitted or top-dose-only effect, or another doubt; inactive means no such curve, though single readings can be large; an effect the other way counts as inactive or inconclusive;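 further: potency means the concentration at half of the fitted maximal effect; on the % scale 0 is the no-effect control and ±100 the full control effect; actives lower thioflavin S fluorescence by blocking filaments or displacing dye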
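Recombinant tau protein (human, 1 uM final) plus 30 uM ODS in HEPES pH 7.4 with NaCl, DTT and thioflavine S. Compound present from the start; fluorescence at 510 nm after 15 h, 37 C.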
CRE Fsk mod: modulators of forskolin-stimulated CRE signaling in CHO cells. Potency, µM (doses to about 38.2 µM), inactives show top-dose activity change, negative = inhibition, hits mostly activators. CHO CRE-bla reporter (cAMP response element driving beta-lactamase), forskolin EC10, beta-lactamase ratio. 71,000 compounds, 2.5% hits. AID 662; active means well fitted activation curve with a large enough effect in the signal ratio, with a control signal flat, not every such curve was filed as active; inconclusive means small, poorly fitted or top-dose-only effect, or effect the other way, or a change in a side signal; the % refers to the signal ratio; further: potency means the concentration at half of the fitted maximal effect; % of control where 0% means no effect
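Reporter-gene assay: CHO cells with beta-lactamase behind cAMP responsive elements, co-treated with compound and EC10 NKH 477 for 3 hours at 37 degrees Celsius. Activity came from the 460/530 nm CCF4 emission ratio.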
IkB signaling: inhibitors of IkB signaling in ABC-DLBCL cells | Potency, µM (highest dose often 57.1 µM), for the others: top-dose IkBa stabilization activation | 110,000 compounds, 0.04% hits | AID 445 | ABC-DLBCL IkBa-CBG/CBR dual luciferase ratio, 4 h; response scale: scaled: untreated 0%, proteasome inhibitor 100%; active means well fitted curve in the direction sought with a large enough effect in the signal ratio, not every such curve was filed as active; inconclusive means small, poorly fitted or top-dose-only effect, or a change in a side signal; the % refers to the signal ratio;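 further: potency means the concentration at half of the fitted maximal effect; the direction sought is a rising ratio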
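Curves were fitted separately to fusion (green), unfused (red) and ratio luminescence, then classed by r2, magnitude and activity. Cells: OCI-Ly3, 4 h compound plus doxycycline at 37C; 10 uM MG-132 defined full response.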
Hsp90 Hop PPI: changes Hsp90-Hop TPR2A binding signal, up or down | AlphaScreen TPR2A-His6 binding biotin-Hsp90 C-terminal peptide | Potency, µM (highest dose often 57 µM), for inactives: at the highest dose activity change, negative = inhibition | 71,000 compounds, 0.44% hits | AID 595; active means well fitted curve in either direction with a large enough effect; inconclusive means small, poorly fitted or top-dose-only effect, or another doubt; further: potency means the concentration at half of the fitted maximal effect; on the % scale 0 is the no-effect control and ±100 the full control effect
15-hLO inh: inhibitors of human 15-lipoxygenase (ALOX15). P16050. purified 15hLO-1, xylenol orange hydroperoxide absorbance. Potency, µM (titrated, usually from 57.1 µM), without a hit: at the top dose activity change, negative = inhibition, usual class: inhibitors. 74,000 compounds, 1.4% hits; active means well fitted curve in the direction sought with a large enough effect; inconclusive means small, poorly fitted or top-dose-only effect, or another doubt; inactive means no such curve, though single readings can be large; an effect the other way counts as inactive or inconclusive; further: potency means the concentration at half of the fitted maximal effect; on the % scale 0 is the no-effect control and ±100 the full control effect; nearly all actives have a fitted effect of over 55% in size
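Purified human 15hLO-1 (40 nM final) in 25 mM Hepes pH 7.5, 0.01% Triton X-100 was preincubated with compound 15 min at room temperature, then reacted 6 min with 50 uM arachidonic acid; hydroperoxide detected by Fe-XO, 573/405 nm absorbance ratio.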
Tau ThS bind: compounds binding human tau filaments, displacing Thioflavin S; shares compounds with Tau filament bind; recombinant tau filaments, Thioflavin S fluorescence displacement; Potency, µM; 60 compounds, 40% hits
aSyn ThS bind: compounds binding human alpha-synuclein fibrils, displacing Thioflavin S | shares compounds with Tau filament bind | recombinant alpha-synuclein fibrils, ThS fluorescence displacement | Potency, µM | 60 compounds, 40% hits | AID 937
Abeta ThS displ: compounds binding human beta amyloid fibrils, displacing Thioflavin S. Potency, µM. 60 compounds, 50% hits. shares compounds with Tau filament bind. Abeta1-42 fibrillization, thioflavin S fluorescence, overnight 37 C. AID 956
Numbers without * were called inactive; i = inactive; ? = inconclusive; nt = no result given; [ ] = another dose, or the depositor's remark. This is a sample that favours compounds with a hit; in the whole collection about 3.6% have one here. Unless noted, the call rests on the fitted dose curve.

SMILES | Tau filament bind | CRE Fsk mod | IkB signaling | Hsp90 Hop PPI | 15-hLO inh | Tau ThS bind | aSyn ThS bind | Abeta ThS displ
N=C1C=CC(=C(c2ccc(N)cc2)c2ccc(N)cc2)C=C1 | 1.3µM* | 10%[7.6 µM] | 14%[11.4 µM] | -14%[11 µM] | 5%[11.4 µM] | 1.6µM* | 2.3µM* | 0.51µM*
CCCCCCOC(=O)C(C#N)c1nc2ccccc2nc1N1CCN(C)CC1 (stereo unspecified) | 1µM* | ? | ? | -20% | -16% | 2.8µM* | 1.8µM* | 0.79µM*
COc1cccc2c1C(=O)c1c(O)c3c(c(O)c1C2=O)C[C@@](O)(C(=O)CO)C[C@H]3O[C@H]1C[C@@H](N)[C@H](O)[C@@H](C)O1.[W] | -26%[11.4 µM] | 14%[7.6 µM] | ? | -5%[11 µM] | 0%[11.4 µM] | 4.2µM* | 7.1µM* | 2.8µM*
CCOc1ccc(-c2nn3c(-c4ccccc4)nnc3s2)cc1 | 80% | 5% | 2% | 2% | -19% | nt | nt | nt
CCCCCCn1c(SCCC)nc2c1c(=O)[nH]c(=O)n2C | 4% | 16% | 0% | -4% | -6% | nt | nt | nt
CC(=O)c1ccc2c(c1)Nc1ccccc1S2 | 2µM* | ? | -4% | 2% | ? | 7.7µM* | 6µM* | 9µM*
N=c1c(C(=O)NCc2ccc3c(c2)OCO3)cc2c(=O)n3ccccc3nc2n1Cc1cccnc1 | ? | ? | 0% | -12% | ? | ? | 7.4µM* | 10µM*
Cn1c(=Nc2ccc(N3CCOCC3)cc2)ccc2ccccc21 | 2µM* | 1% | 0% | 4% | 7% | ? | i | i
CCOC(=O)CSc1nnc(-c2ccc(Cl)cc2Cl)o1 | 8% | -4% | 12% | 8% | -5% | nt | nt | nt
CCOCCCn1c(=N)c(C(=O)NCc2ccc3c(c2)OCO3)cc2c(=O)n3cccc(C)c3nc21 | 0.63µM* | 17% | 1% | -5% | -8% | 9.5µM* | 2.2µM* | 3µM*
O=C(COc1ccccc1O)Nc1ccccc1Cl | -41% | ? | 3% | ? | 6% | i | i | i
O=C(/C=N/O)NCCCCNC(=O)/C=N/O | nt | nt | nt | nt | -6%[11.4 µM] | nt | nt | nt
Cn1ncc2c(Nc3cc(C(F)(F)F)ccc3Cl)ncnc21 | nt | nt | -3% | nt | nt | nt | nt | nt
Cc1ccc2nc(NC(=O)C3CCCN(S(=O)(=O)c4cccc5nonc45)C3)sc2c1 (stereo unspecified) | ? | -12% | ? | 0% | -14% | i | ? | i
O=C(Nc1ccc(N2CCOCC2)cc1)Nc1ccc2nc(-c3ccco3)c(-c3ccco3)nc2c1 | 0.79µM* | 27% | ? | ? | 4µM* | 1.2µM* | 1.9µM* | 1.2µM*
Cn1c(=O)c2c(nc(N3CCCCC3)n2CCSc2nc3ccccc3s2)n(C)c1=O | 7% | 2% | 0% | -5% | -3% | nt | nt | nt
CN(C)c1ccc(N/C=C/C(=O)c2ccc(F)cc2)cc1 | 3.2µM* | -17% | 5% | -23% | -23% | 1.1µM* | 6.2µM* | 3.4µM*
CCC(=O)O[C@H](CC(=O)O)C[N+](C)(C)C | ? | -8% | 0% | -5% | -16%[25.6 µM] | nt | nt | nt
Cc1cc(C)c(NC(=O)CCN2C(=O)c3ccccc3Sc3ncccc32)c(C)c1 | nt | nt | 1% | nt | nt | nt | nt | nt
Oc1ccccc1C1Nc2cccc3cccc(c23)N1 | 3.2µM* | -7% | ? | ? | 20µM* | 3.3µM* | 8µM* | 3.8µM*
Nc1ccc(O)c(-c2nc3ccccc3s2)c1 | 3.2µM* | 4% | ? | -24% | ? | ? | ? | 9.2µM*
CN(C)c1ccc(-c2cc(Nc3ccc(F)cc3)ncn2)cc1 | 367% | ? | 2%[11.4 µM] | -3% | ? | nt | nt | nt
CN(C)C(=O)c1ccc(-c2cc(Nc3ccccc3)ncn2)cc1 | 1% | ? | -2%[11.4 µM] | 0% | -4% | nt | nt | nt

High-throughput results deposited in PubChem by National Center for Advancing Translational Sciences (NCATS).
